Screening data from PubChem BioAssay.
SMN2 splice enh: SMN2 splice variant enhancement; Potency, µM (doses to about 46.1 µM), for inactives: top-dose activity change, positive = activation, actives largely listed as activators; AID 1458; 210,000 tested, 2.8% active; HEK293 SMN2-luciferase splicing reporter, luminescence, 30-36 h; also: % of control where 0% means no effect; nearly all actives have a fitted effect of over 55% in size
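HEK293 cells carry an SMN2 […]–luciferase reporter in which exon 7 inclusion puts luciferase in frame. Cells were plated 10-12 h before compound addition, then incubated 30-36 h at 37C. ONE-Glo luminescence was read; sodium butyrate at 4.5 mM final served as control.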
Luc counter: blocks Kinase-Glo luciferase, a counter-screen artifact | Q27757 | Kinase-Glo luciferase, ATP luminescence, 8 min | Potency, µM (series often up to 38.3 µM), for the others: at the top dose activity change, negative = inhibition, actives largely listed as inhibitors | 200,000 tested, 0.28% active | AID 1379; also: % is scaled to controls: 0 for no effect and ±100 for the full control effect; nearly all actives have a fitted effect of over 60% in size
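Substrate mix (final 50 mM imidazole pH 7.2, 50 mM KCl, 7 mM MgCl2, 10 uM ATP, 0.01% Tween 20, 0.05% BSA) plus pin-tool compound, then Kinase-Glo detection mix; 8 min ambient, luminescence read.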
ELG1 genotox: inducers of genotoxicity in HEK293T ELG1-luciferase cells; HEK293T ELG1-luciferase reporter, luminescence, 16 h; Potency, µM (top dose mostly 46 µM), inactives show at the highest dose activity change, positive = activation, hits mostly activators; 330,000 tested, 1.3% active; AID 504466; also: % of control where 0% means no effect; nearly all actives have a fitted effect of over 60% in size
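Genotoxicity was scored as increased ELG1-luciferase reporter signal, measured by ONE-Glo luminescence (30 min, room temperature). Compound or vehicle exposure of the HEK293T reporter cells lasted 16 hr at 37°C.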
Rab9 promoter act: activates the Rab9 promoter. Huh7 Rab9 promoter-luciferase reporter, luminescence, 24 h. Potency, µM (doses to about 9.22 µM), for inactives: at the highest dose activation, negative = inhibition, most hits filed as activators. 320,000 tested, 2.8% active. AID 485297; also: % of control where 0% means no effect; nearly all actives have a fitted effect of over 60% in size
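Rab9 promoter-driven luciferase in stably transfected Huh7 cells; 1500 cells/well rested 2 h, exposed to compound in DMSO for 24 h at 37 °C, 5% CO2. Luminescence read 10 min after adding luciferase reagent at ambient temperature.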
NPC1 promoter act: activators of NPC1 promoter | Potency, µM (doses to about 9.22 µM), for the others: at the highest dose activation, actives largely listed as activators | Huh7 NPC1 promoter luciferase reporter, 24 h | 320,000 tested, 2.4% active | AID 485313; also: % of control where 0% means no effect; nearly all actives have a fitted effect of over 60% in size
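In 1536-well qHTS, Huh7 cells harboring an NPC1 promoter–luciferase construct received compound for 24 h; activation was quantified by luminescence following luciferase reagent addition.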
FLuc counter: inhibits or activates purified firefly luciferase, miR-21 counter-screen; P08659; purified FLuc, Km substrates, luminescence inhibition; Potency, µM (highest dose often 57.5 µM), for the others: at the top dose activity change, negative = inhibition, most hits filed as inhibitors; 360,000 tested, 6.9% active;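 also: plate controls were vehicle for no effect and reference inhibitor for full effect; nearly all actives have a fitted effect of over 55% in size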
Target sequence (P08659 whole entry, looked up): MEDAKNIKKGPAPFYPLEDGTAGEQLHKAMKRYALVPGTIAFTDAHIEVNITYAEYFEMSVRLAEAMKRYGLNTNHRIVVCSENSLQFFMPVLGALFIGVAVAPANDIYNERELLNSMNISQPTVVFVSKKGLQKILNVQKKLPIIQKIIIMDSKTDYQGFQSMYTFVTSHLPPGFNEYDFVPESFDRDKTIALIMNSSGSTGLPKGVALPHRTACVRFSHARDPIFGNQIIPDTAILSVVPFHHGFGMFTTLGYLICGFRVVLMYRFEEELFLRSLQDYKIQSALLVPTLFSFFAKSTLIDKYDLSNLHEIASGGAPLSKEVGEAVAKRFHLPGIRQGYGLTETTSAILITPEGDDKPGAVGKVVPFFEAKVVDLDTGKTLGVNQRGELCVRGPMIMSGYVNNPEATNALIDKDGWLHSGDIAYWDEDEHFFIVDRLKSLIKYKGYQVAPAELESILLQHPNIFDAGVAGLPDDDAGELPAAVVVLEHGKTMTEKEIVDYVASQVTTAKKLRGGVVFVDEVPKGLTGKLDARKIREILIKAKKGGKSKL
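Purified P. pyralis luciferase (10nM final) with 10uM D-luciferin and 10uM ATP (Km levels) in 50mM Tris acetate pH 7.5, 10mM Mg acetate, 0.01% Tween-20, 0.05% BSA; qHTS 6-point titration, ~60 µM downward; luminescence read.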
* = called active by the depositor; ? = inconclusive; . = no result shown. Hits are enriched below; roughly 7.3% of the tested compounds scored in any of these assays. Calls follow the shape of the dose curve; as a rule, active = well fitted curve in the direction sought with a large enough effect; inconclusive = small, poorly fitted or top-dose-only effect, or another doubt; inactive = no such curve, though single readings can be large; an effect the other way counts as inactive or inconclusive. Potency is read from the fitted curve at half-maximal effect.

SMILES	SMN2 splice enh	Luc counter	ELG1 genotox	Rab9 promoter act	NPC1 promoter act	FLuc counter
Cc1nc2nc[nH]n2c(=O)c1CCOC(=O)c1c(F)cccc1F	7%	-1%	2%	3%	-2%	?
O=C(c1ccc(F)cc1)N1CCC(N2CCCCCC2)CC1	.	1%	0%	-14%	1%	2%
Cc1cccc(NC(=O)c2c(O)c3ccccc3[nH]c2=O)c1	.	.	?	0.71µM*	1.6µM*	?
S=C(Nc1ccccc1Cl)Nc1ccc(Cl)cc1Cl	-26%	-2%	2%	12%	3%	-6%
O=c1c2ccccc2nc2sc3ccccc3n12	14µM*	-7%	?	4µM*	4µM*	5.4µM*
CC(=O)NNc1nc(-c2ccc(NC(C)=O)cc2)cs1	13%	-2%	-1%	-2%	0%	1%
O=C(CCc1ccccc1)Nc1cc2c(cc1Cl)OCCO2	13µM*	-5%	?	3.2µM*	3.5µM*	11µM*
O=S(=O)(Nc1ccc(N2CCOCC2)cc1)c1ccc(F)cc1F	0%	0%	-3%	2%	-4%	-1%
Cc1nc(S/C(=C/c2ccc(-c3cc(Cl)ccc3C)o2)C(=O)O)n[nH]1	.	.	1%	0%	-6%	27µM*
O=C(Nc1ccc2c(c1)OCO2)c1ccc(=O)[nH]n1	.	.	10%	?	28%	?
COc1ccc(C2C(=O)N(C3CCCCCC3)CC(=O)N2CCc2ccccc2)cc1 (stereo unspecified)	.	.	.	.	.	-8%
C=CCn1c(N)c(C(=O)Nc2ccc(C)c(C)c2)c2nc3ccccc3nc21	1%	1%	2%	2%	-3%	1%
CCOc1ccc(NC(=O)CN2C(=O)CSC(C)C2=O)cc1 (stereo unspecified)	9%	-1%	-2%	-2%	-1%	17µM*
CCOc1ccc(C(CC(=O)O)NC(=O)COc2ccccc2OC)cc1OC (stereo unspecified)	22µM*	-1%	2%	-6%	-2%	-7%
O=C(N/N=C/c1cc(Br)c(O)c(Br)c1)c1cccc(C(F)(F)F)c1	-23%	4%	2%	-3%	1%	?
COc1ccc(C2=C(N)c3ccccc3C2=O)cc1	?	?	13µM*	4.5µM*	4.5µM*	11µM*
O=C(N1CCCCCC1)N1CCN(C(=O)N2CCOCC2)CC1	-16%	-1%	4%	-6%	-5%	4%
CC(C)c1ccc2oc(-c3cc(N)ccc3O)nc2c1	25%	-11%	?	?	0.89µM*	0.15µM*
O=C(CCCOc1ccccc1)Nc1ccc2c(c1)OCCO2	.	-3%	?	3%	1%	12µM*
O=c1c2sc(-c3ccccc3)cc2nc2n1CCCCC2	.	.	?	0.56µM*	1.4µM*	2.1µM*
O=C(Nc1ccc(-c2nc3ccccc3[nH]2)cc1)c1c(F)c(F)c(F)c(F)c1F	-2%	2%	2%	-5%	-5%	-1%
CCN1C[C@@H]2[C@@H]3C(=O)N(C)C(=O)[C@@H]3[C@](CC)(C(=O)OC)N2C1=NC	.	.	3%	.	.	.
CCCCNc1c(-c2ccc(SC3CCCCC3)c(OC)c2)nc2ccc(Cl)cn12	.	.	-11%	2%	-7%	-8%
COc1ccc(S(=O)(=O)NC(C)C(=O)NCc2cccnc2)cc1OC (stereo unspecified)	.	.	-1%	2%	-3%	0%
CN1CCSc2ccc(C(=O)Nc3cc(F)ccc3F)cc21	.	.	2.6µM*	0.89µM*	1.3µM*	2.1µM*
COC(=O)C(NS(=O)(=O)c1ccccc1Cl)c1ccccc1 (stereo unspecified)	-8%	2%	-7%	-4%	0%	0%
C=CCNc1nc(-c2ccc(Cl)cc2)cs1	25µM*	-2%	18%	2µM*	2.8µM*	1.3µM*
COc1ccc(CC(=O)Nc2ccc(-c3noc(-c4cccc(OC)c4)n3)cc2)cc1	9%	-1%	12%	-6%	-2%	-2%
CN(C)c1ccc(C=Nc2cnn(C)c2C(N)=O)cc1	.	-5%	?	1%	-4%	4.8µM*
CCOC(=O)C1CCN(C(=O)CCS(=O)(=O)c2ccc3c(c2)n(C)c(=O)c(=O)n3C)CC1	.	.	1%	-8%	-1%	1%
